Bioassay records from PubChem BioAssay.
WRN helicase inh: blocks human WRN helicase | Q14191 | WRN helicase unwinding, fluorescent forked duplex, kinetic | Potency, µM (doses to about 114 µM), for the others: at the top dose activity change, negative = inhibition, hits mostly inhibitors | hit rate 0.46% among 360,000 | AID 651768; also: potency is read from the fitted curve at half-maximal effect; nearly all actives have a fitted effect of over 55% in size
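Enzyme (20 nM final) and test compound sit together 15 min at room temperature before substrate addition. Substrate is a single-forked duplex oligonucleotide (100 nM) labelled with fluorophore and quencher, with 2 mM ATP; helicase unwinding raises red fluorescence, read kinetically.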
PI5P4Ka inh: PI5P4K alpha (human) kinase inhibition | P48426 | PI5P4Kalpha enzyme, ADP-Glo luminescence, 60 min; active compounds read low | max response, % | hit rate 1.2% among 330,000 | AID 652105; active = max response of -50% or lower; inconclusive = between -30% and -50%; inactive = -30% or higher; also: value at the top dose of about 77 µM
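Single end-point luminescence (ADP-Glo) quantified ADP from PI5P4Kalpha turnover; ATP 5 microM final, 1 h at RT, 0.1% CHAPS and 0.28 mM EGTA in HEPES pH 7.4.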
PLK1 PBD inh: inhibitors of human PLK1 polo-box domain binding. P53350. Plk1 PBD binding of FITC phosphopeptide, fluorescence polarization. Potency, µM, for the others: max response, negative = inhibition, hits mostly inhibitors. hit rate 2.8% among 360,000. AID 720504; also: potency is read from the fitted curve at half-maximal effect; series mostly up to about 57 µM; nearly all actives have a fitted effect of over 65% in size
USP1 inh: blocks the human USP1/UAF1 deubiquitinase complex. AID 743255. Potency, µM (doses to about 57.1 µM), inactives show at the highest dose activity change, negative = inhibition, actives largely listed as inhibitors. hit rate 0.23% among 390,000. recombinant USP1/UAF1, Ub-Rhodamine cleavage fluorescence. O94782; also: potency is read from the fitted curve at half-maximal effect; nearly all actives have a fitted effect of over 60% in size
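Step one: compound is pinned into 1nM USP1/UAF1 in HEPES pH 7.8 buffer with TCEP. Step two: 15 min room-temperature incubation. Step three: Ub-Rho (150nM final) starts cleavage, tracked by fluorescence over six one-minute reads.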
USP2a block: inhibitors of human ubiquitin-specific protease USP2a; O75604; Potency, µM (doses to about 38.3 µM), for the others: at the top dose activity change, negative = inhibition, actives largely listed as inhibitors; USP2 core, Ub-CHOP2 coupled fluorogenic reporter, 485/531; hit rate 0.01% among 330,000;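 also: potency is read from the fitted curve at half-maximal effect; plate controls were DMSO wells for no effect and full inhibition by NEM control for full effect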
Target sequence (O75604 whole entry, looked up): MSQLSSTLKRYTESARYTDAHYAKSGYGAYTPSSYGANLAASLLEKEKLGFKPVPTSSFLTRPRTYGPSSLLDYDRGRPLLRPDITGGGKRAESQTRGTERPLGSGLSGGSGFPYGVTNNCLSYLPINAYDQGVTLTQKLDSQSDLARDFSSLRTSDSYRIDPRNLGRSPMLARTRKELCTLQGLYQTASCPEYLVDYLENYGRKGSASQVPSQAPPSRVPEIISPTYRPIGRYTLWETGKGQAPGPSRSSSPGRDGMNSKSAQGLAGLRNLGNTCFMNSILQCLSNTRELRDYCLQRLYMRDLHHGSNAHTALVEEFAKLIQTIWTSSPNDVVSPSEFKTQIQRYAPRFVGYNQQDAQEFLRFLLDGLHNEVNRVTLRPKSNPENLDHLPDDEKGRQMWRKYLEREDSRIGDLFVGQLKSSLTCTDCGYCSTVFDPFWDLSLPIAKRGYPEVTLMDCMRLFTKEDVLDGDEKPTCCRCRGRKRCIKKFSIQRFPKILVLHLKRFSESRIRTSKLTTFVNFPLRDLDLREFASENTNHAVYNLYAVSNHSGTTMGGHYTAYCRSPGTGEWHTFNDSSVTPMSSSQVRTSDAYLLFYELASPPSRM
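USP2 core (10nM final) preincubated 30min RT with compound in 20mM Tris-HCl pH 8.0, 2mM CaCl2, 2mM beta-mercaptoethanol, 0.05% CHAPS; 25nM Ub-CHOP2 plus 25nM reporter substrate added, fluorescence (Ex485/Em531) read after 60min.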
An asterisk follows results filed as active; ? = inconclusive; nt = no result given; ! = a repeat was not active; [ ] = another dose, or the depositor's remark. An excerpt weighted towards active compounds, which were near 3.3% of everything screened. Unless noted, calls follow the shape of the dose curve; as a rule, active = well fitted curve in the direction sought with a large enough effect; inconclusive = small, poorly fitted or top-dose-only effect, or another doubt; inactive = no such curve, though single readings can be large; an effect the other way counts as inactive or inconclusive. Unless noted, % is scaled to controls: 0 for no effect and ±100 for the full control effect.

SMILES	WRN helicase inh	PI5P4Ka inh	PLK1 PBD inh	USP1 inh	USP2a block
Cc1ccc(C2C(C=Nc3c(C)n(C)n(-c4ccccc4)c3=O)=C(c3ccccc3)Oc3ccccc32)cc1 (centres undefined)	8.8%	-12.9	21.2µM*	-0.9%	-0.6%
COC(=O)C(C)Sc1n[nH]c(=S)s1 (centres undefined)	-1.4%	-71.7*	?	-18.7%	-0.8%
COc1ccc(C2NC(=O)N(C)C3=C2C(=O)N(c2cccc(C(=O)O)c2)C3)cc1 (centres undefined)	nt	nt	nt	-9.8%	nt
Cc1ccc(NC(=O)CN2C(=O)S/C(=C/c3ccc(-c4cccc(C(=O)O)c4)o3)C2=O)cc1	?	?	?	-33.1%	4.6%
O=C(NCc1ccc(F)cc1)C(=O)NCC(c1ccco1)S(=O)(=O)c1cccs1 (centres undefined)	nt	nt	nt	-10.6%	nt
COc1ccccc1NC(=O)CCNS(=O)(=O)c1ccc2[nH]c(=O)oc2c1	-14.4%	-12.1	29.9µM*	-10.1%	-2.0%
COc1cccc(NC(=O)c2cn(C3CCCCC3)c(=O)c3c2c2ccccc2n3C)c1	nt	nt	nt	-17.5%	nt
COc1ccc(C2C(=O)N(C3CCCCCC3)CC(=O)N2CCc2ccc(OC)c(OC)c2)cc1 (centres undefined)	nt	nt	nt	-0.7%	nt
COc1ccccc1CNC(=O)CCCN1C(=O)CSc2c1c(C)nn2-c1ccccc1	nt	nt	nt	-29.4%	nt
CC(C)CC(=O)Nc1cccc(-c2nc3ccccc3[nH]2)c1	5.2%	-14.1	26.7µM*	-23.4%	6.8%
Cc1ccc(/C=C2/C(=O)ON=C2c2ccccc2)o1	?	?	0.67µM*	-0.6%	2.2%
O=[N+]([O-])c1ccc(S(=O)(=O)c2ccccc2)nc1	?	-2.7	5.32µM*	?	-1.3%
COc1ccc(C(=O)NC(=S)SCC(=O)O)cc1	-9.1%	-4.7	18.9µM*	-17.0%	-1.5%
Cc1ccc(Nc2ncc(C(=O)N3CCN(c4ccc(F)cc4)CC3)c3ccccc23)cc1Cl	nt	nt	nt	-17.1%	nt
CN(C)c1ccc(C(=O)OCC(=O)Nc2ccc(S(N)(=O)=O)cc2)cc1	44.7µM*	3.2	-18.0%	?	-1.4%
CC(C)C[C@@H](CNCC(=O)[C@H](Cc1ccccc1)NC(=O)c1[nH]cnc1C(=O)N[C@H](CN)CC(C)C)NC(=O)c1nc[nH]c1C(=O)N[C@@H](CC(=O)O)C(=O)O	-4.0%	?	33.6µM*	?	nt
O=[N+]([O-])/C=C\c1ccc(N2CCOCC2)cc1	-3.5%	1.5	29.9µM*	-10.3%	nt
O=C(Nc1ccccc1F)Nc1cc(S(=O)(=O)N2CCOCC2)ccc1N1CCCC1	-6.0%	1.3	-2.7%	-12.4%	1.9%
CCCCN(Cc1ccco1)S(=O)(=O)c1ccc(-c2ccc(=O)[nH]n2)s1	-6.8%	-21.0	23.8µM*	-11.3%	-1.1%
CCC(C)Sc1nc2c(c(=O)[nH]c(=O)n2C)n1CC(O)COc1ccccc1C (centres undefined)	-3.7%	-8.3	10.6µM*	-4.1%	-1.3%
CCCCOC(=O)C(C)Nc1n[nH]c(=O)[nH]c1=O (centres undefined)	0.6%	7.6	-3.3%	-18.4%	0.0%
O=C(O)COc1ccccc1C(Nc1cccnc1)c1cc(Cl)c2cccnc2c1O (centres undefined)	?	-64.5*	1.19µM*	?	-1.6%
C=Cc1ccc(CN2CCCN(Cc3ccc(Cl)cc3)S2(=O)=O)cc1	-6.6%	0.0	15µM*	-13.2%	1.8%
CCN1c2ccccc2-c2nc(SCC(=O)Nc3c(C)cc(C)cc3C)ncc2S1(=O)=O	nt	nt	nt	-26.4%	nt
CCOc1ccc(N(C)c2ccc(/C=C3/SC(=S)NC3=O)cc2)cc1	?	-55.2*	1.3%	?	1.2%
C=CCOC(=O)C1=C(C)NC(SCC(=O)Nc2nccs2)=C(C#N)C1c1cccs1 (centres undefined)	-0.8%	-18.1	29.9µM*	-10.7%	0.7%
CCOC(=O)/C(C#N)=C\c1cc(C)n(-c2ccccc2)c1C	-10.6%	0.4	-3.5%	-11.0%	-0.7%
CN(C)CC(C)(C)CNS(=O)(=O)c1ccc(Cl)c(Cl)c1	0.3%	?	18.9µM*!	-14.5%	0.2%
O=C(NCc1cccnc1)C1CC(c2ccccc2Cl)=NO1 (centres undefined)	-7.1%	-2.9	26.7µM*	-10.0%	2.2%
